In ChEMBL document CHEMBL3988442, “University of Dundee, Small-Polar-MMV Screening Library” (2021):
Out of some 69,000 compounds screened, about 1,000 (1.4%) showed an effect of 50% or more. For the sample, strong results were picked, then their nearest neighbours and some compounds at random.

Tested on: Leishmania donovani
Assay: Leishmania intramacrophage assay
Format: functional, organism-based
Design: scale not given: in the data most compounds retested in dose-response had high values

## O=C(Nc1nncs1)NC1CCOc2ccccc21 (stereo unspecified)
30 µM, 30.03 µM
  Percent Effect: -9.341%

## Cn1cc(CN2CC[C@H]3O[C@@H](COCc4cccnc4)CC[C@H]32)cn1.O=C(O)C(F)(F)F.O=C(O)C(F)(F)F
30.3 µM, […]
  Percent Effect: 18.07%

## O=C(COc1ccccc1)NCC1CCN(Cc2ccsc2)CC1
30.3 µM, […]
  Percent Effect: 8.301%

## CCCS(=O)(=O)N1C[C@@H]2CN(Cc3ccoc3)CCO[C@@H]2C1.O=C(O)C(F)(F)F
30.3 µM, […]
  Percent Effect: 15.12%

## Cc1ccc(OCCCC(=O)Nc2nonc2C)cc1C
30.3 µM, […]
  Percent Effect: 1.215%

## Cc1ccsc1CCNC(=O)CCC(=O)NC1CCCC1
30.3 µM, […]
  Percent Effect: 16.22%

## Cc1ncsc1-c1nc(-c2cccc(CN3CCOCC3)c2)no1
30.3 µM, […]
  Percent Effect: 19.67%

## Cc1nnsc1-c1nnc2sc(C3CCC3)nn12
30.3 µM, […]
  Percent Effect: 11.99%

## Cc1nn2c(-c3snnc3C)nnc2s1
30.3 µM, […]
  Percent Effect: 93.73%

## Cc1nnsc1-c1nnc2sc(C(C)C)nn12
30.3 µM, […]
  Percent Effect: 39.28%

## CCN1CCN(Cc2ccnc(-c3cccnc3)n2)CC1.O=C(O)CC(O)(CC(=O)O)C(=O)O
30 µM, 30.03 µM
  Percent Effect: 7.725%

## Cc1ncsc1C(=O)N(C)Cc1ccsc1
30 µM
  Percent Effect: 23.48%

## CCc1nc(NCC(=O)N2CCOCC2)c2c(n1)c(C)nn2CC
30 µM, 30.03 µM
  Percent Effect: 6.056%

## Cc1cc(NC(=O)NCC(C)N2CCc3ccccc32)no1 (stereo unspecified)
30 µM, 30.03 µM
  Percent Effect: 27.07%

## CN(Cc1cccc(CCN)c1)Cc1cccc2ncccc12
30.3 µM, […]
  Percent Effect: 68.5%

## CN(Cc1cccc(OCCO)c1)Cc1cccc2ncccc12
30.3 µM, […]
  Percent Effect: 37.97%

## CN(Cc1cccnc1N)Cc1cccc2ncccc12
30.3 µM, […]
  Percent Effect: 48.64%

## CN(CCCc1cnn(C)c1)C(=O)C1CCC(=O)N(C2CCCC2)C1 (stereo unspecified)
30.3 µM, […]
  Percent Effect: 11.37%

## COCCN1CCC(CNC(=O)C2(S(C)(=O)=O)CCCC2)CC1
30.3 µM, […]
  Percent Effect: 19.2%

## COCCN(C)C(C(=O)O)c1ccc(F)c(C)c1 (stereo unspecified)
30.3 µM, […]
  Percent Effect: 7.085%

## CC(C)NC(=O)C1CN(Cc2ccc(F)cc2)CC12CCOCC2.O=C(O)C(F)(F)F (stereo unspecified)
30.3 µM, […]
  Percent Effect: 44.53%

## OC(CN1CCN(CC2CCCCC2)CC1)c1ccccc1 (stereo unspecified)
30.3 µM, […]
  Percent Effect: 24.85%

## NC(CC1CCCC1)c1ccc(Oc2ccccc2)cc1 (stereo unspecified)
30.3 µM, […]
  Percent Effect: 99.72%

## Cl.NC(CC1CCCC1)c1ccccc1 (stereo unspecified)
30.3 µM, […]
  Percent Effect: 14.4%

## CC(C)N(C)Cc1cc(=O)n2c(n1)CN(S(=O)(=O)C1CC1)CCC2.O=C(O)C(F)(F)F
30.3 µM, […]
  Percent Effect: 28.49%

## CC(C)N1CCO[C@@H]2CN(C(=O)Cc3cccs3)CC[C@@H]2C1.O=C(O)C(F)(F)F
30.3 µM, […]
  Percent Effect: 50.53%

## CC(C)N1CCO[C@@H]2CN(C(=O)NCc3ccccc3)CC[C@@H]2C1.O=C(O)C(F)(F)F
30.3 µM, […]
  Percent Effect: 17.12%

## CN1CCO[C@@H]2CN(C(=O)Cc3cccs3)CC[C@@H]2C1.O=C(O)C(F)(F)F
30.3 µM, […]
  Percent Effect: 32.46%

## CCOC(=O)c1nnc2ccccc2c1N1CCN(CC)CC1
30.3 µM, […]
  Percent Effect: 18.05%

## COc1ccc(-n2ccnc2-c2cnc(N(C)C)nc2)cc1OC
30.3 µM, […]
  Percent Effect: 25.02%

## CCS(=O)(=O)c1ccc(N2CCC(NC(=O)CC3CCCC3)CC2)cc1
30.3 µM, […]
  Percent Effect: 22.19%

## CCS(=O)(=O)c1ccc(N2CCC(NC(=O)CCC(C)C)CC2)cc1
30 µM, 30.03 µM
  Percent Effect: 63.78%

## CCS(=O)(=O)c1ccc(N2CCC(N)CC2)cc1
30.3 µM, […]
  Percent Effect: 63.99%

## CCNC(=O)NC1CCN(c2ccc(S(=O)(=O)CC)cc2)CC1
30.3 µM, […]
  Percent Effect: 12.14%

## CCS(=O)(=O)c1ccc(N2CCC(NC(=O)C(C)SC)CC2)cc1 (stereo unspecified)
30.3 µM, […]
  Percent Effect: 27.86%

## CCS(=O)(=O)c1ccc(N2CCC(NC(C)=O)CC2)cc1
30 µM, 30.03 µM
  Percent Effect: -2.976%

## CC(=O)NCCNCc1cn(CCN2CCSCC2)nc1C
30.3 µM, […]
  Percent Effect: 28.55%

## CN1C[C@H]2CN(Cc3cccc(OC(F)(F)F)c3)CCN2C1=O
30.3 µM, […]
  Percent Effect: -1.989%

## O=C(Cc1cc2c(cc1Br)OCCO2)NC1CCS(=O)(=O)C1 (stereo unspecified)
30.3 µM, […]
  Percent Effect: 5.517%

## CC(=O)c1ccc(C(=O)N2C[C@@H]3CC[C@H](C2)N(Cc2ccccc2)C3)s1
30.3 µM, […]
  Percent Effect: 9.144%

## COc1cc(F)cc(CNC(=O)Nc2ccn(CC(F)F)n2)c1
30.3 µM, […]
  Percent Effect: 16%

## NCC1Cc2cc(-c3cncc(C(=O)N4CCOCC4)n3)cc(Cl)c2O1 (stereo unspecified)
30.3 µM, […]
  Percent Effect: 7.347%

## NCC1Cc2cc(-c3cncc(C(=O)N4CCCCC4)n3)cc(F)c2O1 (stereo unspecified)
30.3 µM, […]
  Percent Effect: -28.1%

## Cc1cc2c(c(-c3c[nH]c(C)n3)c1)OC(CN)C2 (stereo unspecified)
30.3 µM, […]
  Percent Effect: 38.87%

## NCC1Cc2cc(Cl)cc(-c3cncc(C(=O)N4CCCCC4)n3)c2O1 (stereo unspecified)
30.3 µM, […]
  Percent Effect: 74.83%

## Cc1cc2c(c(-c3cnccn3)c1)OC(CN)C2 (stereo unspecified)
30.3 µM, […]
  Percent Effect: 26.74%

## Cc1cc2c(c(-c3cncc(C(=O)N4CCCC4)n3)c1)OC(CN)C2 (stereo unspecified)
30.3 µM, […]
  Percent Effect: 74.06%

## CC(C)n1cc(N2CC(C(=O)N3CCN(C)CC3)CC2=O)cn1 (stereo unspecified)
30.3 µM, […]
  Percent Effect: 26.64%

## O=C(c1cncc(Br)c1)N1CCCc2ccc(F)cc21
30.3 µM, […]
  Percent Effect: 14.67%

## CCc1c(C)nn(CC(=O)NC(C(=O)O)c2c(C)n[nH]c2C)c1C (stereo unspecified)
30.3 µM, […]
  Percent Effect: 12.75%

## Cc1ccc(CN(C)Cc2cc(C3CC3)[nH]n2)c(O)n1
30.3 µM, […]
  Percent Effect: 5.894%
